This is one part of a sample in which hits are shown more often than they occur.
MITF inh – blocks MITF activity; TRPM1 promoter luciferase, luminescence, 24 h; AID 2240; 37,000 tested, 0.28% active; inhibition, % (concentration not given with the values); in the data active = inhibition above about 85%; inconclusive = no clear call, values can overlap the other calls; inactive = below about 68%;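 note: human melanocyte line stably carrying TRPM1 promoter luciferase reporter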
PD-1 reversal – reversal of PD-1 mediated T-cell inhibition | primary human CD4 T cells, PD-L1 beads, CellTiter-Glo 96 h | activation, % (no concentration beside the values) | 29,000 tested, under 10 active | AID 2316; call rule not given here;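 note: 0% = median vehicle wells and 100% = positive control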
YB-1 expr inh – YB-1 expression inhibition; delta delta Cp (YB-1 minus CDIP) (test concentration not listed); U2OS, qRT-PCR YB-1 vs CDIP delta delta Cp, 16 h; hits give high values; zero = DMSO, each unit about twofold; 30,000 tested, 0.37% active; AID 434959;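 active = delta delta Cp rounded down to an integer at or above 3, about 3 SD of DMSO wells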;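 note: higher means less YB-1 transcript or more CDIP transcript relative to DMSO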
NOMO-1 viab – STK33 inhibitor candidate reducing NOMO-1 cell viability; NOMO-1 AML viability, CellTiter-Glo luminescence, 72 h; inhibition, % (concentration not given with the values); 37,000 tested, 7.5% active; AID 2330; in the data active = inhibition above about 80%; inconclusive = no clear call, values can overlap the other calls
ROS inducer – raises reactive oxygen species in U2OS cancer cells. U2OS ROS induction, H2DCF-DA fluorescence. ROS induction (% of piperlongumine), % at 10 µM. 46,000 tested, 2% active. AID 624156; in the data active = ROS induction above about 79%, passing the limit was not always enough; inconclusive = no clear call, values can overlap the other calls;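 note: 0% = DMSO vehicle median and 100% = reference compound median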
Active calls of the source: *.

C[C@H](CO)N1C[C@H](C)[C@H](CN(C)Cc2ccccc2)Oc2ccc(NC(=O)Cc3cn(C)c4ccccc34)cc2CC1=O was read as MITF inh 19, YB-1 expr inh -0.21, NOMO-1 viab -1 and ROS inducer 9.
CO[C@@H]1CC(OC2CCC3(C)C(CCC45CCC(C6=CC(=O)OC6)C(C)(CCC43)C5=O)C2)O[C@H](C)[C@@H]1O[C@@H]1O[C@H](CO[C@@H]2O[C@H](CO)[C@@H](O)[C@H](O)[C@H]2O)[C@@H](O)[C@H](O)[C@H]1O (some centres not stated) was read as MITF inh 20, PD-1 reversal -10, YB-1 expr inh -0.74, NOMO-1 viab 119* and ROS inducer 1.
Cc1nnc(SCc2nc(-c3ccccc3)no2)n1-c1ccccc1 was read as MITF inh -1, PD-1 reversal 1, NOMO-1 viab -11 and ROS inducer -6.
`COc1ccc(CC(=O)NCC(C)C)cc1` gave MITF inh -25, PD-1 reversal 2, YB-1 expr inh -0.17, NOMO-1 viab -3 and ROS inducer 4.
CCOc1ccccc1NC(=O)c1ccccc1N(C)S(=O)(=O)c1ccc(C)cc1 was read as MITF inh 4 and NOMO-1 viab 46.
COc1ccc(NC(=O)c2ccco2)cc1NC(=O)COc1cc(C)c(Cl)c(C)c1 was read as MITF inh 35, PD-1 reversal -11, NOMO-1 viab 96* and ROS inducer 39.
C[C@H]1CN([C@@H](C)CO)C(=O)Cc2cc(NS(=O)(=O)c3ccc(Cl)cc3)ccc2O[C@@H]1CN(C)CC1CCCCC1 was read as MITF inh 24, YB-1 expr inh -0.17, NOMO-1 viab 120* and ROS inducer 21.
`O=C(COc1ccc(Cl)cc1)Nc1ccc(O)c(-c2nc3ccccc3o2)c1` gave MITF inh 57 and NOMO-1 viab 98*.
`Cc1noc(C)c1NC(=O)N(C)C[C@H]1Oc2ccc(NC(=O)NC3CCCCC3)cc2CC(=O)N([C@@H](C)CO)C[C@@H]1C` gave MITF inh -14, PD-1 reversal 0, YB-1 expr inh 0.19, NOMO-1 viab 3 and ROS inducer 104*.
Screening CCOC(=O)CSc1nc(NC#N)nc(N(CC)CC)n1 returned ROS inducer 10.
For O=C(O)CNC(=O)CSc1ccc(Cl)cc1 the results were MITF inh -6, PD-1 reversal -1, YB-1 expr inh 0.12, NOMO-1 viab 25 and ROS inducer 5.
C[C@@H]1CN([C@@H](C)CO)C(=O)Cc2cc(NC(=O)Cc3cn(C)c4ccccc34)ccc2O[C@@H]1CN(C)Cc1ccc(Cl)c(Cl)c1 was read as MITF inh 17, PD-1 reversal -4, YB-1 expr inh -0.26, NOMO-1 viab 107* and ROS inducer 18.
`COC(=O)c1ccccc1NC(=O)COc1ccc2ccccc2c1Br` gave MITF inh -33, PD-1 reversal -1, NOMO-1 viab 84* and ROS inducer 4.
`COc1ccc(CC(=O)Nc2ccc(NC(=O)c3ccco3)cc2)cc1OC` gave MITF inh -21, PD-1 reversal -7, NOMO-1 viab 114* and ROS inducer 10.
CC1(C)CCc2cc(-c3ccn(S(=O)(=O)c4cccc(C(F)(F)F)c4)n3)ccc2O1 was read as MITF inh -26, PD-1 reversal 1, YB-1 expr inh 0.014, NOMO-1 viab 18 and ROS inducer 14.
`C[C@H]1CN([C@@H](C)CO)C(=O)c2cc(NC(=O)Nc3ccc(C(F)(F)F)cc3)ccc2O[C@H]1CN(C)C(=O)Nc1ccc2c(c1)OCO2` gave MITF inh -20, PD-1 reversal -1, YB-1 expr inh -0.12, NOMO-1 viab 42 and ROS inducer 31.
Cc1noc(C)c1NC(=O)Nc1ccc2c(c1)CC(=O)N([C@@H](C)CO)C[C@H](C)[C@H](CN(C)Cc1ccc(C(=O)Nc3ccccc3N)cc1)O2 was read as MITF inh 11, PD-1 reversal 0, YB-1 expr inh -0.025, NOMO-1 viab 88* and ROS inducer -5.
Screening C[C@H](CO)N1C[C@H](C)[C@H](CN(C)C(=O)Nc2ccc(F)cc2)Oc2ccc(NC(=O)CCC(F)(F)F)cc2C1=O returned MITF inh -10, PD-1 reversal -1, YB-1 expr inh -0.048, NOMO-1 viab -5 and ROS inducer -2.
Screening C[C@H]1CN([C@@H](C)CO)C(=O)c2cccc(NC(=O)Nc3ccc(C(F)(F)F)cc3)c2O[C@@H]1CN(C)Cc1ccc2c(c1)OCO2 returned MITF inh 19, PD-1 reversal -5, YB-1 expr inh -0.035, NOMO-1 viab 109* and ROS inducer 9.
Cc1cccc(OCC(=O)Nc2ccc(Cl)c(-c3nc4ccccc4o3)c2)c1 was read as MITF inh 1, PD-1 reversal 0, NOMO-1 viab 77 and ROS inducer 12.
`C[C@H](CO)N1C[C@H](C)[C@H](CN(C)S(=O)(=O)c2cccs2)Oc2ncc(C#Cc3ccccc3)cc2C1=O` gave YB-1 expr inh 0.029 and ROS inducer 40.
`Cc1ccc(SCCCCSc2nc(C)cc(=O)[nH]2)cc1` gave MITF inh 17, PD-1 reversal -1, NOMO-1 viab -3 and ROS inducer -1.
Cc1coc2c1C(=O)C(=O)c1c-2ccc2c1CCCC2(C)C was read as MITF inh 39, YB-1 expr inh 0.1, NOMO-1 viab 109* and ROS inducer -1.
Screening C[C@@H]1CN([C@H](C)CO)C(=O)c2cccc(NS(=O)(=O)c3cccs3)c2O[C@@H]1CN(C)Cc1ccc(C(=O)Nc2ccccc2N)cc1 returned MITF inh 29, PD-1 reversal -1, YB-1 expr inh -0.13, NOMO-1 viab 138* and ROS inducer 22.
`CSc1ncc(Cl)c(C(=O)Nc2sc3c(c2C(=O)NCCc2ccccc2)CCC3)n1` gave MITF inh -13, PD-1 reversal 1, NOMO-1 viab 19 and ROS inducer 5.
CN(C)CC(O)Cn1c2ccc(Br)cc2c2cc(Br)ccc21 (configuration not stated) was read as MITF inh -61, YB-1 expr inh -0.31, NOMO-1 viab 114* and ROS inducer 68.
For CCc1ccc(OCCCn2cc(/C=C3/C(=N)N4C=CSC4=NC3=O)c3ccccc32)cc1 the results were MITF inh 13, PD-1 reversal 0, YB-1 expr inh -0.51, NOMO-1 viab 54 and ROS inducer 32.
For C[C@H](CO)N1C[C@H](C)[C@H](CN(C)S(C)(=O)=O)Oc2ccc(NC(=O)Nc3ccc(C(F)(F)F)cc3)cc2CC1=O the results were MITF inh 2, PD-1 reversal -1, YB-1 expr inh 0.38, NOMO-1 viab 98* and ROS inducer 5.
